VACV mCherry inh: vaccinia inhibition (mCherry reporter); Vaccinia virus mCherry reporter infection, fluorescence; Potency, µM (highest dose often 36.5 µM), hits mostly inhibitors; hit rate 0.63% among 310,000; AID 720579; calls by dose curve; tested in A549 cells; note: nearly all actives have a fitted effect of over 35% in size
FMDV antiviral: foot and mouth disease virus antiviral activity. FMDV antiviral cell-based qHTS. Potency, µM (titrated, usually from 57.9 µM), most hits filed as inhibitors. hit rate 1.2% among 410,000; calls by dose curve; tested in HEK293T cells; note: read-out not given here; nearly all actives have a fitted effect of over 45% in size
HCV inhibitor: blocks hepatitis C virus | Potency, µM (titrated, usually from 41.8 µM), hits mostly inhibitors | Huh7.5.1 HCVcc-Cre infection, luciferase reporter, 44 h | hit rate 3.4% among 340,000; active = well fitted inhibition curve with a large enough effect; inconclusive = small, poorly fitted or top-dose-only effect, or another doubt; inactive = no such curve, though single readings can be large or run the other way
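Seed cells (1,000/well) for 4 h; treat with compound and infect with HCVcc-Cre, moi about 0.5. Incubate 44 h, then detect luciferase activity.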
VACV Venus inh: vaccinia inhibition (Venus reporter). Vaccinia virus Venus reporter expression, fluorescence. Potency, µM (series often up to 36.5 µM), hits mostly inhibitors. hit rate 0.46% among 330,000. AID 720580; calls by dose curve; tested in A549 cells; note: nearly all actives have a fitted effect of over 30% in size
HCMV antiviral: inhibitors of human cytomegalovirus; hit rate 4.5% among 410,000; activity change, negative = inhibition, % at 57.5 µM; AID 1259415; HFF cells, HCMV-luciferase reporter, 72 h; hits give low values; in the data active = activity change below about -60%; inconclusive = no clear call, values can overlap the other calls; inactive = above about -39%
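HFF cells seeded 16 h at 37C, treated with compounds, infected with luciferase-reporter HCMV at MOI 1 PFU/cell; luciferase read at 72 h post infection, normalized to buffer-only and Salinomycin controls.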
Large screens that a line does not name were inactive. An excerpt weighted towards active compounds, which were near 7.3% of everything screened.

O=C(COC(=O)c1ccc(F)c([N+](=O)[O-])c1)NC(=O)NCc1ccccc1	FMDV antiviral 32µM, HCV inhibitor inconclusive
Cn1c(=O)[nH]c(=O)c2c1nc(N1CCNCC1)n2Cc1ccccc1Cl	none (no result: VACV mCherry inh, VACV Venus inh)
COc1ccc(CCNC(=S)NC2CCN(Cc3ccccc3)CC2)cc1	VACV mCherry inh inconclusive, HCV inhibitor inconclusive, HCMV antiviral -72
CCN=C1NN=C(c2cc(C)n(CCc3ccccc3)c2C)CS1	none
O=C(O)c1ccc(Nc2nc(-c3ccccc3)nc3ccccc23)cc1	none (no result: VACV mCherry inh, VACV Venus inh)
C[C@]12c3[nH]c4ccccc4c3CCN1C(=O)C(CC(=O)NCC13CC4CC(CC(C4)C1)C3)C[C@@H]2C(=O)N1CCCCC1 (stereo partly specified)	VACV mCherry inh inconclusive, HCMV antiviral -76.4
CN(C)c1ccc(CC2CCc3ccccc32)cc1 (stereo unspecified)	none (no result: FMDV antiviral, HCV inhibitor, HCMV antiviral)
CC(Sc1nc(NCc2ccccc2)nc(N(C)C)n1)C(=O)Nc1ccccc1 (stereo unspecified)	HCV inhibitor inconclusive, HCMV antiviral -105.1 (no result: VACV mCherry inh, VACV Venus inh)
Cc1cccc(-c2nnc(SCc3cc(=O)c4cccc(Cl)c4[nH]3)n2C)c1	FMDV antiviral 25.1µM, HCMV antiviral inconclusive (no result: HCV inhibitor)
Cc1cc(NC(=O)c2sccc2C)n(-c2nc3ccccc3[nH]2)n1	VACV mCherry inh inconclusive, FMDV antiviral inconclusive, HCV inhibitor 11.2µM, VACV Venus inh inconclusive, HCMV antiviral -70.1
S=C(c1ccc(-c2ccccc2)cc1)N1CCOCC1	HCMV antiviral -83.5
CN(CC1CCCCC1)[C@H]1CC[C@@]23CCCN2C(=O)CCC[C@H]3[C@H]1Cc1ccccc1	none (no result: VACV mCherry inh, FMDV antiviral, HCV inhibitor, VACV Venus inh)
Cc1ccc(C[n+]2c(-c3ccc(C)cc3)cc(-c3ccc(C)cc3)cc2-c2ccc(C)cc2)cc1	VACV mCherry inh inconclusive, FMDV antiviral inconclusive, HCV inhibitor 2.2µM, VACV Venus inh 3.5µM (no result: HCMV antiviral)
CCn1ncc(CNC(=O)CCSc2nc(-c3ccco3)cc(C(F)(F)F)n2)c1C	FMDV antiviral inconclusive, HCV inhibitor 10µM
COc1ccc(CCNC(=O)CSc2cn(CCNC(=O)c3c(F)cccc3F)c3ccccc23)cc1OC	FMDV antiviral inconclusive (no result: HCV inhibitor)
O=C(NCc1ccco1)Nc1c(Cl)cc(Cl)cc1Cl	none (no result: VACV mCherry inh, FMDV antiviral, HCV inhibitor, VACV Venus inh)
COc1cc(OC)c(/C=C/c2ccc3ccccc3[n+]2C)c(OC)c1	VACV mCherry inh inconclusive (no result: FMDV antiviral, HCV inhibitor, HCMV antiviral)
CC1=NNC(=O)/C1=C\c1cn(-c2ccccc2)nc1-c1ccccc1	VACV mCherry inh 10µM, FMDV antiviral 8.91µM, HCV inhibitor 11.2µM, VACV Venus inh 10µM, HCMV antiviral -100.0
Oc1cc2c(cc1CN1CCc3ccccc3C1)OCO2	VACV mCherry inh inconclusive
O=[N+]([O-])c1cccc(C=Nc2cccc3ccccc23)c1O	VACV mCherry inh inconclusive
COc1ccc(NC(=O)/C(Cl)=C(/Cl)S(=O)Cc2ccccc2Cl)cn1 (stereo unspecified)	VACV mCherry inh 2µM, FMDV antiviral 3.2µM, HCV inhibitor 2.8µM, VACV Venus inh 2.8µM (no result: HCMV antiviral)
Cc1ccc(S(=O)(=O)c2nnn3c2nc(NCc2ccccc2Cl)c2sccc23)cc1	VACV mCherry inh inconclusive, VACV Venus inh inconclusive (no result: HCV inhibitor)
Cc1ccc(-c2cc(C(F)F)n3ncc(C(=O)N4CCN(c5cccc(C)c5C)CC4)c3n2)cc1	HCV inhibitor 32µM
Cc1nc2ccc(NS(=O)(=O)c3ccc4c(c3)OCCO4)cc2s1	HCV inhibitor 3.2µM, VACV Venus inh inconclusive (no result: VACV mCherry inh)
CCOc1ccc(/C=C2/Sc3ccc(C(=O)N4CCOCC4)cc3N(C)C2=O)cc1OC	HCV inhibitor inconclusive
Cc1cnc(NC(=O)c2cccc(S(=O)(=O)N3CC(C)OC(C)C3)c2)s1 (stereo unspecified)	FMDV antiviral inconclusive, HCV inhibitor 11µM (no result: VACV mCherry inh, VACV Venus inh)
CCOc1ccc(N(C)C(=O)c2oc(=O)c3ccccc3c2-c2ccccc2)cc1	FMDV antiviral inconclusive (no result: HCV inhibitor)
O=C(CN1CCCCCC1)Nc1cc(C(F)(F)F)ccc1Cl	HCMV antiviral inconclusive
Cc1cc(C(=O)CN2C(=O)C(=O)N(Cc3ccccc3)C2=O)c(C)n1CC1COc2ccccc2O1 (stereo unspecified)	VACV mCherry inh inconclusive, HCV inhibitor 11.2µM
COc1cc(C)ccc1OCCSc1nc2ccc(NC(=O)c3ccco3)cc2s1	FMDV antiviral inconclusive, HCMV antiviral -61.4 (no result: HCV inhibitor)
Clc1cccc(N/N=C/c2ccc(N3CCOCC3)cc2)c1	none
O=C(COC(=O)/C=C/c1ccc2c(c1)OCO2)Nc1ccccc1	none
O=C(c1ccccn1)N(CCO)C(c1ccccc1)c1nc2ccccc2[nH]1 (stereo unspecified)	none (no result: VACV mCherry inh, FMDV antiviral, HCV inhibitor, VACV Venus inh)
O=C(Nc1ccc(OC(F)F)c(Cl)c1)C(c1ccccc1)c1ccccc1	FMDV antiviral 40µM, HCV inhibitor inconclusive (no result: VACV mCherry inh, VACV Venus inh)
NC(=S)N/N=C/c1ccc(-c2cc(Cl)ccc2Cl)o1	VACV mCherry inh 3.16µM, HCV inhibitor inconclusive, VACV Venus inh 3.16µM
COc1ccc(CCNC(=O)C(=O)NCC2OCCN2S(=O)(=O)c2ccc(Cl)cc2)cc1 (stereo unspecified)	VACV mCherry inh inconclusive, FMDV antiviral inconclusive, HCV inhibitor 11µM
Clc1nnc(N2CCCCC2)c2ccccc12	HCMV antiviral -91
COc1ccc(NC(=O)N2c3ccc(OC)cc3[C@@H](NC(=O)OCc3ccccc3)[C@H](C)[C@H]2c2ccccc2)cc1	none (no result: VACV mCherry inh, FMDV antiviral, HCV inhibitor, VACV Venus inh)
Cc1ccc2[nH]c3c(N4CCN(Cc5ccccc5)CC4)ncnc3c2c1	VACV mCherry inh inconclusive, FMDV antiviral 11.2µM, HCV inhibitor inconclusive, VACV Venus inh inconclusive, HCMV antiviral -106.5
COc1ccccc1S(=O)(=O)N(C)C[C@H]1Oc2cc(Br)ccc2S(=O)(=O)N([C@H](C)CO)C[C@H]1C	none (no result: VACV mCherry inh, FMDV antiviral, HCV inhibitor, VACV Venus inh)
Nc1ncnc2c1ncn2[C@@H]1O[C@H](COP(=O)(O)OP(=O)(O)OC[C@H]2OC(O)[C@H](O)[C@@H]2O)[C@@H](O)[C@H]1O (stereo partly specified)	none (no result: HCV inhibitor, HCMV antiviral)
CCC1CN(C(=O)N2CCC(C(=O)NCCc3ccccc3Cl)CC2)c2cc(C)ccc2O1 (stereo unspecified)	FMDV antiviral inconclusive (no result: HCV inhibitor)
COc1ccc(/C=C2\SC(=S)N(CCC(=O)N3CCCCC3)C2=O)cc1	none
Cc1csc(NC(=O)CSc2nc3[nH]c(=O)cc(O)c3s2)n1	HCV inhibitor 10µM, HCMV antiviral inconclusive
Cc1cc(C)c(NC(=O)CC(=O)c2ccccc2)c(Cl)c1	HCMV antiviral inconclusive
COC(=O)C1=C(c2cccc(OCc3ccccc3)c2)C[C@@H]2CC[C@H]1N2C(=O)NCc1ccc(OC)cc1	HCV inhibitor 22µM, VACV Venus inh inconclusive
CCCS(=O)(=O)c1nc(S(=O)(=O)c2ccc(C)cc2)c(N2CCCCC2)s1	none (no result: HCV inhibitor)
CCc1ccc(C2c3c(n[nH]c3C)C(=O)N2c2ccc(C)cc2)cc1 (stereo unspecified)	none (no result: HCV inhibitor)
COc1ccc(NC(=O)Cc2ccc(Cl)c(Cl)c2)cn1	none
CCOC(=O)c1ccccc1NC(=O)Cn1c(=O)n(CCC(=O)N2CCc3ccccc3C2)c(=O)c2ccccc21	none (no result: HCV inhibitor)
CCC(=O)NC(c1cccs1)c1ccc2cccnc2c1O (stereo unspecified)	VACV mCherry inh inconclusive, HCV inhibitor 3.55µM, VACV Venus inh inconclusive, HCMV antiviral -100.8
